Some test systems named below: SR leukemia; RPMI-8226 leukemia; OVCAR-8 ovarian; OVCAR-5 ovarian; OVCAR-4 ovarian; SK-OV-3 ovarian; IGROV1 ovarian; OVCAR-3 ovarian; HS 578T breast; NCI/ADR-RES ovarian; BT-549 breast; MDA-MB-435 melanoma; SW-620 colon; MCF7 breast; HCT-116 colon; HCC-2998 colon; KM12 colon; T-47D breast.
Holding throughout (experiment): NCI-60 one-dose screen, 48 h (100 = growth as untreated, 0 = no growth, -100 = all killed)
Common to all, as to settings: 10 µM unless noted

This is part of a sample that, as a whole, favours compounds with a hit. Of some 83,000 tested, about 20% had one in any assay.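 A percent growth of 40 corresponds to 60% growth inhibition; 0 means no net growth; -100 means all cells died. Active threshold: below 10.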 A number with no mark means an inactive call. The source made the active and inactive calls.

Among the data in PubChem BioAssay (NCI) are growth values, retold here.

Take `c1ccc(Nc2ncc3c(n2)-c2cccn2CC3)cc1`: the growth in the experiment on SR leukemia is 101%; in the experiment on RPMI-8226 leukemia, 97%; in the experiment on OVCAR-8 ovarian it was 104%; in the experiment on OVCAR-5 ovarian it was 77.9%; in the experiment with OVCAR-4 ovarian, 40.3%; in the experiment on SK-OV-3 ovarian, 88.9%. Further, the growth in the experiment with IGROV1 ovarian was 54.5%; in the experiment with OVCAR-3 ovarian, 82.7%; with HS 578T breast it was 91.6%; in the experiment with NCI/ADR-RES ovarian, 98.7%; in the experiment on BT-549 breast, 102%; in the experiment with MDA-MB-435 melanoma, 105%. Also, the growth was 102% with SW-620 colon; 13.4% with MCF7 breast; 92% with HCT-116 colon; 47.5% with HCC-2998 colon; 27.9% in the experiment on KM12 colon.
In the case of `CCOC(=O)CCCCCCCCC(=O)OCC`, the growth in the experiment with SR leukemia was 106%; in the experiment with RPMI-8226 leukemia, 108%; with OVCAR-8 ovarian it was 106%; in the experiment on OVCAR-5 ovarian, 112%; in the experiment with OVCAR-4 ovarian, 111%; in the experiment on SK-OV-3 ovarian, 106%. Also, the growth was 105% with IGROV1 ovarian; 106% with OVCAR-3 ovarian; 110% in the experiment on HS 578T breast; 101% with NCI/ADR-RES ovarian; 109% with BT-549 breast; 112% in the experiment on MDA-MB-435 melanoma. Further, the growth in the experiment with SW-620 colon was 107%; in the experiment on MCF7 breast, 102%; in the experiment on HCT-116 colon it was 110%; in the experiment with HCC-2998 colon it was 98.4%; with KM12 colon it was 105%.
As to `NC(=O)c1c(Nc2ccccc2)nn2cc(-c3nc4ccccc4s3)c(N)nc12`, the growth is 82.8% with SR leukemia; 96.4% with RPMI-8226 leukemia; 102% in the experiment with OVCAR-8 ovarian; 104% in the experiment with OVCAR-5 ovarian; 97.1% in the experiment with OVCAR-4 ovarian; 94.8% with SK-OV-3 ovarian. In addition, the growth with IGROV1 ovarian is 93.3%; in the experiment with OVCAR-3 ovarian, 107%; in the experiment on HS 578T breast, 93.3%; with NCI/ADR-RES ovarian it was 98.9%; in the experiment on BT-549 breast, 102%; in the experiment with MDA-MB-435 melanoma it was 102%. Further, the growth in the experiment with SW-620 colon is 105%; in the experiment on MCF7 breast it was 81.4%; in the experiment on HCT-116 colon it was 99.1%; in the experiment with HCC-2998 colon it was 97.3%; in the experiment with KM12 colon it was 99.5%.
Regarding `Cc1ccc(C(C)C)c(OCc2ccc(C(=O)N/N=C/c3cccc(O)c3O)cc2)c1`, the growth in the experiment on SR leukemia is 9.44% (active); with RPMI-8226 leukemia it was 28.8%; in the experiment with OVCAR-8 ovarian it was 23.7%; with OVCAR-5 ovarian it was 70.3%; with OVCAR-4 ovarian it was 27.8%; in the experiment with SK-OV-3 ovarian, 66.1%. The growth is 40.8% with IGROV1 ovarian; 20.4% in the experiment with OVCAR-3 ovarian; 76.8% in the experiment on HS 578T breast; 1.46% (active) in the experiment on NCI/ADR-RES ovarian; 36.2% in the experiment on BT-549 breast; 55.9% in the experiment on MDA-MB-435 melanoma. Besides, the growth in the experiment on SW-620 colon is 47.8%; with MCF7 breast it was 15.1%; in the experiment with HCT-116 colon, 20.4%; in the experiment on HCC-2998 colon, 45.7%; with KM12 colon it was 36.1%.
`CCN(CC)CCCC(C)Nc1c(C)cnc2cc(Cl)c(C)cc12` (configuration not stated): the growth in the experiment with SR leukemia was 16.5%; in the experiment with RPMI-8226 leukemia it was 43.6%; in the experiment with OVCAR-8 ovarian, 96%; in the experiment with OVCAR-5 ovarian, 98.1%; in the experiment on OVCAR-4 ovarian, 85.4%; in the experiment on SK-OV-3 ovarian, 98.5%. Also, the growth with IGROV1 ovarian is 96.3%; in the experiment with OVCAR-3 ovarian it was 92.9%; with HS 578T breast it was 96.3%; in the experiment with NCI/ADR-RES ovarian, 93.2%; in the experiment with BT-549 breast, 69.2%; with MDA-MB-435 melanoma it was 89.9%. Further, the growth in the experiment with SW-620 colon is 85.9%; with MCF7 breast, 85.6%; with HCT-116 colon it was 56.9%; in the experiment with HCC-2998 colon it was 74.5%; with KM12 colon it was 81.9%.
For the molecule `O=C(NCCO)C(F)(F)F`, the growth with SR leukemia is 98.7%; in the experiment with RPMI-8226 leukemia it was 109%; with OVCAR-8 ovarian, 103%; in the experiment on OVCAR-5 ovarian it was 96.6%; in the experiment with OVCAR-4 ovarian, 118%; with SK-OV-3 ovarian, 100%. The growth with IGROV1 ovarian was 106%; in the experiment on OVCAR-3 ovarian it was 101%; in the experiment with HS 578T breast, 106%; in the experiment with NCI/ADR-RES ovarian it was 106%; with BT-549 breast, 106%; in the experiment on MDA-MB-435 melanoma, 108%. The growth in the experiment on SW-620 colon is 105%; with MCF7 breast, 95.6%; with HCT-116 colon, 108%; in the experiment with HCC-2998 colon, 97%; in the experiment on KM12 colon it was 107%.
With `Cc1nc(N)sc1C(=O)NCCO`, the growth with SR leukemia is 161%; in the experiment with RPMI-8226 leukemia, 115%; with OVCAR-8 ovarian it was 102%; in the experiment with OVCAR-5 ovarian, 107%; in the experiment with OVCAR-4 ovarian it was 113%; in the experiment on SK-OV-3 ovarian it was 113%. Further, the growth was 118% in the experiment on IGROV1 ovarian; 102% in the experiment with OVCAR-3 ovarian; 109% in the experiment on HS 578T breast; 122% in the experiment with NCI/ADR-RES ovarian; 106% in the experiment on T-47D breast; 128% in the experiment on MDA-MB-435 melanoma. In addition, the growth with SW-620 colon is 109%; in the experiment on MCF7 breast, 98.2%; with HCT-116 colon it was 99.6%; in the experiment with HCC-2998 colon, 168%; in the experiment with KM12 colon it was 102%.
As for `O=C1C(=O)c2ccccc2C(O)=C1CCCc1ccc(Oc2ccccc2)cc1`, the growth was 94.5% in the experiment on SR leukemia; 22.3% in the experiment on RPMI-8226 leukemia; 72.7% with OVCAR-8 ovarian; 110% in the experiment with OVCAR-5 ovarian; 59.6% with OVCAR-4 ovarian; 74.7% in the experiment on SK-OV-3 ovarian. Moreover, the growth in the experiment with IGROV1 ovarian is 34.7%; in the experiment on OVCAR-3 ovarian, 49.4%; with HS 578T breast, 95.7%; in the experiment with NCI/ADR-RES ovarian it was 91.6%; in the experiment with BT-549 breast it was 60.9%; in the experiment on MDA-MB-435 melanoma it was 45.4%. The growth in the experiment on SW-620 colon was 39.9%; with MCF7 breast it was 83.3%; with HCT-116 colon, 22.1%; with HCC-2998 colon it was 103%; in the experiment with KM12 colon, 67.3%.
Turning to `C/C=C/C/C=C/[C@H](C)C[C@H](O)[C@@H]1C[C@@H]2O[C@H]2/C=C/[C@H](O)[C@@H](O)/C=C/C[C@H](C)CC(=O)O1`, the growth in the experiment with SR leukemia is 69.9%; with RPMI-8226 leukemia, 42.8%; with OVCAR-8 ovarian, 63.7%; in the experiment with OVCAR-5 ovarian, 93.4%; with OVCAR-4 ovarian, 88.9%; in the experiment on SK-OV-3 ovarian it was 102%. Moreover, the growth is 78.9% in the experiment with IGROV1 ovarian; 84.9% in the experiment with OVCAR-3 ovarian; 11% in the experiment on HS 578T breast; 71.6% in the experiment on NCI/ADR-RES ovarian; 69.9% with T-47D breast; 117% in the experiment with MDA-MB-435 melanoma. The growth in the experiment with MCF7 breast was 83.7%; in the experiment on HCT-116 colon, 70.6%; with HCC-2998 colon it was 95.1%; in the experiment with KM12 colon, 80.2%.
